# Measured values from the supplement of paper PMC6555819.
# Test system: RARb homodimer (NR concentration 270 nM)
# Test: PBM binding z-score (relative to random genomic background probes); higher = stronger binding; sequences stand for … in GC…GCGATTGACAGCGTAGAATGAAGG
# Method in brief: (§1)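 The probes on custom Agilent 4×180K protein-binding microarrays were double-stranded, with 34-nt variable regions bearing direct-repeat seeds, single-nucleotide variants, half-site ablations and random human genomic background sequences. Incubation lasted 1 h with ligand-free nuclear receptor dimers in PBS pH 7.4, 2% milk, 0.02% Triton X-100, 1 mM DTT, 0.2 mg/mL BSA and 0.4 mg/ml salmon testes DNA. Antibodies against each partner (one per run) detected bound dimers, and fluorescence scans were regression-normalized. Binding z-scores take the random background probes as reference.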
row,Sequence,PBM binding z-score
1,ATATGTAGGTTAGATCCGGGTCATTCAGGCTATG,2.63
2,AGTCAAAGTTCACTAGGTAACGTCAGATTCAGCT,3.86
3,CATACAGGGTCAGCTAGGCCATAGTAGGGACGGC,3.28
4,ATCTCTAGGTAAAACTCAGTTCAGTGAAGAACGC,0.751
5,ATCTCTAGGGAAAGTTCAGTGAAAGATCGATAGA,2.2
6,GATACAGAGTCAAGGCCAGAGTACGCGTATTGAT,0.0594
7,GGAACGAGGGCATAGTTGATAGCATCTGTCGACG,0.536
8,TAGCCTAGGTCATTCAGGGGCCCGTATAGAAAGC,2.42
9,CCTCGGAGGACAGAAGGTCAGAGCGGTCCGCTTT,3.61
10,CCTAGTTGGTCAGGACGTCACACACCGGATATGA,0.767
11,CCTCGGAGGACAGAAGGTCAGAGATGTCCGCTTT,3.39
12,CGTCCAAGGTCTGAGAGGTCAGTGAATGCCGAGT,3.72
13,ATCTCTAGGTACAAGTTCAGTGAATCCCGAGGAT,1.52
14,GCAGAAAGGTGAAACGCAGGTAACTCAGGGTGGC,1.55
15,GCTAGCAAGCCATTTGGGTCACTCAATGACGGGC,1.36
16,CGAACTAGGTCATTGACAGGACAGGGAATAGTAA,2.89
17,ACAGGCAGGTGAGTGAAGGTAACTCAGCTGGACG,0.0493
18,CAAACTAGGTTAAGAGGTCAAAGTCCGCTTCCCG,4.7
19,TCGAGTAGGTTACCAATGGGGCATCCAGCTTTCT,0.918
20,TACCCTAGGTCATGCGGGCCAGTATAGTGTCGGC,3.28

row,Sequence,PBM binding z-score
1,CTCGAACGGTCGTGCTCAGGTGAGTATACCAAAC,0.628
2,TATACAGAGTCAAAGGCCAGAGTACGAATGTCGA,0.843
3,TCTTGTAGATCAGCAGGGTAAGAAAGCTGGCCAA,-0.187
4,ACTATTGGTTGACTTAGGGCAACCGATACGACGC,0.788
5,CGTCCAAGGTCAGAGAGGTCAGTGATTGCCGAGT,5.16
6,CCTACTGGGCCAAAAAGGTCACTGATGCCGATAA,4.56
7,CCTCGGAGGACAACACGAGGTCAGAGCTGCCAGA,3.53
8,CGAACGAGGGCTTGAGTTGATAGCAAATGCCGAT,-0.757
9,AGTCAAGGTTCAGGACGAGGTAACGTAAAGCACG,1.55
10,CGAACTAGGTCAGAACAGGACAGGGAAGGATGAT,2.37
11,CCTACTGGGCCACGAAAGGACATTGATTCAGTGA,1.2
12,AGAACGCGGGCAATGAGTTGATAGCACGGGTGGC,-0.332
13,CCTCGGAGGATAACAGGAGGTCAGAGCTGCCAGA,2.61
14,ATATGTAGGTTACACCCGGGTCATTCAGGCTATG,3.06
15,AGAATGAGGGTATACGTAGATCAGGGAAGAAAGT,0.451
16,CCTACTTGGCCAAAGGTCATTGATTCCAATGCTC,4.5
17,ACTCGGAGGACACAGGTCAGAGCTACGCCAGTGA,2.78
18,AGAATGAGGTTATTCGTAGATCAGGGAAGAAAGT,0.677
19,TAGCCTAGGTCAGATCGGGACAGTATACGCTATA,2.11
20,CGAACTAGGTCAGAACAGGGCAGTGAAGGATGAT,2.52

# Test system: RARg:RXRa (NR concentration 270 nM, RXRa partner concentration 90 nM)
# Test: as above
# Method in brief: as §1
row,Sequence,PBM binding z-score
1,ATATGTAGGTTAGATCCGGGTCATTCAGGCTATG,3.21
2,AGTCAAAGTTCACTAGGTAACGTCAGATTCAGCT,5.2
3,CATACAGGGTCAGCTAGGCCATAGTAGGGACGGC,4.35
4,ATCTCTAGGTAAAACTCAGTTCAGTGAAGAACGC,0.623
5,ATCTCTAGGGAAAGTTCAGTGAAAGATCGATAGA,2.01
6,GATACAGAGTCAAGGCCAGAGTACGCGTATTGAT,0.0796
7,GGAACGAGGGCATAGTTGATAGCATCTGTCGACG,0.949
8,TAGCCTAGGTCATTCAGGGGCCCGTATAGAAAGC,4.22
9,CCTCGGAGGACAGAAGGTCAGAGCGGTCCGCTTT,3.59
10,CCTAGTTGGTCAGGACGTCACACACCGGATATGA,0.464
11,CCTCGGAGGACAGAAGGTCAGAGATGTCCGCTTT,3.26
12,CGTCCAAGGTCTGAGAGGTCAGTGAATGCCGAGT,2.97
13,ATCTCTAGGTACAAGTTCAGTGAATCCCGAGGAT,0.997
14,GCAGAAAGGTGAAACGCAGGTAACTCAGGGTGGC,3.22
15,GCTAGCAAGCCATTTGGGTCACTCAATGACGGGC,0.373
16,CGAACTAGGTCATTGACAGGACAGGGAATAGTAA,4.58
17,ACAGGCAGGTGAGTGAAGGTAACTCAGCTGGACG,-0.184
18,CAAACTAGGTTAAGAGGTCAAAGTCCGCTTCCCG,5.88
19,TCGAGTAGGTTACCAATGGGGCATCCAGCTTTCT,1.39
20,TACCCTAGGTCATGCGGGCCAGTATAGTGTCGGC,4.07

row,Sequence,PBM binding z-score
1,CTCGAACGGTCGTGCTCAGGTGAGTATACCAAAC,0.435
2,TATACAGAGTCAAAGGCCAGAGTACGAATGTCGA,0.902
3,TCTTGTAGATCAGCAGGGTAAGAAAGCTGGCCAA,-0.327
4,ACTATTGGTTGACTTAGGGCAACCGATACGACGC,0.838
5,CGTCCAAGGTCAGAGAGGTCAGTGATTGCCGAGT,6.26
6,CCTACTGGGCCAAAAAGGTCACTGATGCCGATAA,4.77
7,CCTCGGAGGACAACACGAGGTCAGAGCTGCCAGA,3.58
8,CGAACGAGGGCTTGAGTTGATAGCAAATGCCGAT,-0.238
9,AGTCAAGGTTCAGGACGAGGTAACGTAAAGCACG,3.45
10,CGAACTAGGTCAGAACAGGACAGGGAAGGATGAT,2.58
11,CCTACTGGGCCACGAAAGGACATTGATTCAGTGA,0.593
12,AGAACGCGGGCAATGAGTTGATAGCACGGGTGGC,0.0304
13,CCTCGGAGGATAACAGGAGGTCAGAGCTGCCAGA,2.32
14,ATATGTAGGTTACACCCGGGTCATTCAGGCTATG,3.97
15,AGAATGAGGGTATACGTAGATCAGGGAAGAAAGT,0.26
16,CCTACTTGGCCAAAGGTCATTGATTCCAATGCTC,5.37
17,ACTCGGAGGACACAGGTCAGAGCTACGCCAGTGA,2.68
18,AGAATGAGGTTATTCGTAGATCAGGGAAGAAAGT,1.86
19,TAGCCTAGGTCAGATCGGGACAGTATACGCTATA,2.85
20,CGAACTAGGTCAGAACAGGGCAGTGAAGGATGAT,2.65
